# ± gives the standard deviation.
# Assays:
# [1] = system: MILI (PIWIL2) piRISC loaded with L1MC piRNA (26 nt); assay: pre-steady-state target cleavage rate (min^-1); guide: L1MC piRNA 5'p-UAACUAAAUACUAUGCAAGCUGUAGG; higher = faster piRNA-guided slicing of the target;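 further: 1 nM active piRISC with 0.1 nM target library at 33 °C single turnover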
# Summary of the method: (§1)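 Three pooled Cleave-'n-Seq trials supplied the data, with k3 capped at 0.0001 min^-1. In each, […] transcribed, DNA-blocked target RNA library and 1 nM active affinity-purified piRISC with one synthetic guide reacted in HEPES–potassium acetate buffer at 33 °C for 0–8 or 0–960 min, with or without 500 nM GTSF1 partner protein. Uncleaved targets were sequenced and normalised to depth and to weakly complementary targets. A burst-and-steady-state fit provided the pre-steady-state cleavage rate.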
# [2] = system: EfPiwi piRISC loaded with L1MC piRNA (26 nt); assay: pre-steady-state target cleavage rate (min^-1); auxiliary factor: 500 nM Ephydatia muelleri Gtsf1; guide: L1MC piRNA 5'p-UAACUAAAUACUAUGCAAGCUGUAGG; MIWI and MILI are mouse PIWI proteins and EfPiwi is from a freshwater sponge; tags in brackets are library labels; higher = faster piRNA-guided slicing of the target
# Summary of the method: as §1
# [3] = auxiliary factor: 500 nM mouse GTSF1
# [4] = auxiliary factor: none (no GTSF1)
Sequence,"pre-steady-state target cleavage rate [1, 3]","pre-steady-state target cleavage rate [1, 4]",pre-steady-state target cleavage rate [2]
UCCUGGUUCAGCUUGCAUAGUAUUUAGUUA,0.23 ± 0.022,0.0108 ± 0.0032,0.0765 ± 0.018
UCCUGGAACAGGUAGCAUAGUAUUUAGUUA,0.209 ± 0.016,0.00531 ± 0.0016,0.00892 ± 0.0028
UCCUCCUACAGCUUGCAUAGUAAUUUAGUUA,0.199 ± 0.019,0.00674 ± 0.0025,0.00821 ± 0.0033
UCCUGGAUCAGCUUGCCUAGUAUUUAGUUA,0.234 ± 0.015,0.00686 ± 0.0022,0.0512 ± 0.011
UCCUGGUACAGCUUGCAAAGUAUUAAGUUA,0.0919 ± 0.018,0.00406 ± 0.0027,0.00292 ± 0.0026
UCCUCCUACAGCUUGCAAAGUAUUUACUUA,0.0765 ± 0.013,0.0033 ± 0.0019,0.00282 ± 0.0024
UCCUCCUAGAGCUUGCUUAGUAUUUAGUUA,0.261 ± 0.014,0.00563 ± 0.0022,0.0217 ± 0.0064
UCCUGCUACAGCUUGGAUAGUAUUUAGUUA,0.296 ± 0.017,0.0119 ± 0.0026,0.017 ± 0.0041
UCCUGCUACAGCUUGGUUAGUAUUUAGUUA,0.262 ± 0.015,0.0061 ± 0.002,0.0105 ± 0.0033
UCCUGGAUGUGCUUGCAUAGUAUUUAGUUC [g2:g20:cont:t1C],0.12 ± 0.013,0.00589 ± 0.0026,0.0175 ± 0.0048
UCCUGGAUCACUUGCAUAGUAUUUAGUUA,0.214 ± 0.018,0.0066 ± 0.0022,0.0567 ± 0.014
UCCUGCUACAGCUUGCAAAGUAAUUAGUUA,0.124 ± 0.018,0.00266 ± 0.0025,0.00362 ± 0.0019
UCCUGGUACAGGUUGCAAAGUAUUUAGUUA,0.117 ± 0.012,0.0143 ± 0.0038,0.00511 ± 0.0028
UCCUGGAUGUGCUCGCAUAGUAUUUAGUUA,0.155 ± 0.018,0.00981 ± 0.0026,0.00512 ± 0.0021
UCCUGGAUGAGCUUGACAUAGUAUUUAGUUA,0.0929 ± 0.01,0.00352 ± 0.0026,0.00729 ± 0.0021
UCCUGCUACAGCUUGCAUAGUAUUUCAGUUA,0.335 ± 0.075,0.00409 ± 0.0028,0.00522 ± 0.0019
UCCUCCUUCAGCAUGCAUAGUAUUUAGUUA,0.265 ± 0.017,0.00701 ± 0.0018,0.0621 ± 0.018
UCCUGGAUCAGCUUGCAUAGUAUUUAGGUA,0.0936 ± 0.021,0.00336 ± 0.0026,0.00436 ± 0.002
UCCUGGAUGUCCUUGCAUAGUAUUUAUUUA,0.0674 ± 0.018,0.00292 ± 0.0029,0.00464 ± 0.0036
UCCUGCUAGAGGUUGCAUAGUAUUUAGUUA,0.2 ± 0.011,0.0085 ± 0.0026,0.00977 ± 0.0027
UCCUGGAAGAGCUAGCAUAGUAUUUAGUUA,0.212 ± 0.016,0.00677 ± 0.0024,0.00727 ± 0.0022
UCCUGGAUGAGCUGGCAUAGUAUUUAGUUA,0.185 ± 0.016,0.0101 ± 0.0034,0.0103 ± 0.0035
UCCUCCUACAGGUUGCAUACUAUUUAGUUA,0.0492 ± 0.009,0.00246 ± 0.0023,0.00612 ± 0.0018
UCCUGGAACAGCUUGCAUAGUAUUUACUUA,0.0894 ± 0.017,0.003 ± 0.0029,0.00514 ± 0.0038
UCCUGGAUGUGCUUGCAUAGUAUUUAGUCA,0.117 ± 0.018,0.00487 ± 0.0035,0.00263 ± 0.0019
UCCUGGUACAGCUUCGAUAGUAUUUAGUUA,0.187 ± 0.025,0.00848 ± 0.0025,0.00411 ± 0.0026

Sequence,"pre-steady-state target cleavage rate [1, 3]","pre-steady-state target cleavage rate [1, 4]",pre-steady-state target cleavage rate [2]
UCCUGGAUGAGCUUGCUUAGUAAUUAGUUA,0.191 ± 0.019,0.00839 ± 0.0025,0.00425 ± 0.0027
UCCUGGAUGUGCUUGCAUACUAUUUAGUUA,0.0281 ± 0.0064,0.00431 ± 0.0022,0.0112 ± 0.0036
UCCUGCUACUGCUUGCAUAGUAUUUUGUUA,0.138 ± 0.024,0.00318 ± 0.0029,0.0061 ± 0.0024
UCCUGCUACAGGUUGCAUAGUAUUUAGUAA,0.223 ± 0.024,0.0054 ± 0.0028,0.00478 ± 0.0019
UCCUGCUAGAGCUUGCAUUGUAUUUAGUUA,0.219 ± 0.018,0.0097 ± 0.0023,0.00751 ± 0.0022
UCCUGGAACAGCUUGCCUAGUAUUUAGUUA,0.248 ± 0.015,0.00673 ± 0.0024,0.0399 ± 0.013
UCCUGGAACAGCUUGCAUAGUAUAUAGUUA,0.296 ± 0.029,0.00847 ± 0.0025,0.00501 ± 0.0025
UCCUGGUACAGCUUGCAUAGUAUUUAGAUA,0.149 ± 0.033,0.00493 ± 0.0028,0.00705 ± 0.0034
UCCUGGAUGUGCCUGCAUAGUAUUUAGUUA,0.0999 ± 0.015,0.00951 ± 0.003,0.00933 ± 0.0036
UCCUCCUACAGGUUGCAUAGUAUUUAGUUA,0.264 ± 0.013,0.00924 ± 0.0019,0.0556 ± 0.013
UCCUGGAUGUCGUGUGCAUAGUAUUUAGUUA,0.102 ± 0.015,0.00602 ± 0.0035,0.0038 ± 0.0033
UCCUGGAUGUGCAUUGCAUAGUAUUUAGUUA,0.182 ± 0.023,0.0119 ± 0.0039,0.0129 ± 0.0042
UCCUGGAUCAACUUGCAUAGUAUUUAGUUA,0.265 ± 0.017,0.00729 ± 0.0025,0.0635 ± 0.018
UCCUGCUACUGCUUGCAUACUAUUUAGUUA,0.0731 ± 0.011,0.00293 ± 0.0023,0.00669 ± 0.0028
UCCUGGUACAGGAUGCAUAGUAUUUAGUUA,0.215 ± 0.021,0.0111 ± 0.0037,0.00598 ± 0.003
UCCUGGUUCAGCUUGCAUAGUAAUUAGUUA,0.235 ± 0.024,0.00723 ± 0.0031,0.0107 ± 0.0037
UCCUGGUACAGCUUGCAUAGUUAUUAGUUA,0.0387 ± 0.015,0.00509 ± 0.0027,0.00325 ± 0.0025
UCCUCCUUCAGCUAGCAUAGUAUUUAGUUA,0.228 ± 0.017,0.00519 ± 0.0022,0.0131 ± 0.0046
UCCUGGAUCACCUUGGAUAGUAUUUAGUUA,0.173 ± 0.02,0.00563 ± 0.0021,0.00371 ± 0.0037
UCCUCGCUACAGCUUGCAUAGUAUUUAGUUA,0.276 ± 0.02,0.00839 ± 0.0032,0.0505 ± 0.017
UCCUGCUACAGCUUGGAUAGUAUUUUGUUA,0.109 ± 0.019,0.00311 ± 0.003,0.00556 ± 0.002
UCCUGGAACAGACUUGCAUAGUAUUUAGUUA,0.217 ± 0.014,0.00682 ± 0.0024,0.0135 ± 0.0042
UCCUCCUACAGCAUGCAUAGUAUAUAGUUA,0.243 ± 0.021,0.00579 ± 0.0023,0.00519 ± 0.0032
UCCUGGAUGUGUCUUGCAUAGUAUUUAGUUA,0.072 ± 0.013,0.014 ± 0.004,0.113 ± 0.038
UCCUCCUACAGCUUGCCAUAGUAUUUAGUUA,0.173 ± 0.026,0.00264 ± 0.0026,0.00595 ± 0.0024
